Screening results deposited in PubChem BioAssay by several laboratories.
Not all results are given here.
CYP2C9 inhib: human CYP2C9 inhibition. P11712. CYP2C9 Supersomes, luciferin-H conversion, luminescence. inhibition, % at 5 µM. 20% of 96,000 active. AID 777;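 active = blocking of liver enzyme CYP2C9 beyond about 50% at 5 µM, limit read from the data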
Target sequence (P11712 whole entry, looked up): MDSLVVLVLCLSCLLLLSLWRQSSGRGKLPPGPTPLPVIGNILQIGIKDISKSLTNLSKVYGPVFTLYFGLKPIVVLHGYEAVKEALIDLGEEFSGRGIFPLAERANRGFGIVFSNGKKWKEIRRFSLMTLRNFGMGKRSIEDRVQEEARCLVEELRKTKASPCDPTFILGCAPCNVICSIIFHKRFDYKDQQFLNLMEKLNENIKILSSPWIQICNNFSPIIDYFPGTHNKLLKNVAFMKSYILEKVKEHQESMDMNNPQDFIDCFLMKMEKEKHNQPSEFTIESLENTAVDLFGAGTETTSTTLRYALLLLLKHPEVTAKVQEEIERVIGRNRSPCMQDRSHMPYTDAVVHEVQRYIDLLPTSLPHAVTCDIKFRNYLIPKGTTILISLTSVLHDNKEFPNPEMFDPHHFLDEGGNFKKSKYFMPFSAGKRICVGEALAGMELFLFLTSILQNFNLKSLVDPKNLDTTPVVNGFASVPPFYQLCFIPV
PostGolgi yeast: growth inhibition of a yeast mutant, post-Golgi transport screen; inhibition, % at 10 µM; AID 739; post-Golgi transport phenotypic cell assay; 0.9% of 98,000 active;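 note: yeast cells grown in 1536-well plates; yeast grown about 18 h at 30C before absorbance read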
PostGolgi ctrl: yeast control strain growth, post-Golgi counter-screen. efflux-deficient yeast background strain, growth absorbance A615, 16 h. inhibition, % at 10 µM. 5% of 98,000 active. AID 738
CYP2C19 inhib: inhibitors of human CYP2C19; P33261; CYP2C19 Supersomes, luciferin-H EGE luminescence, 30 min; inhibition, % at 5 µM; 21% of 96,000 active; AID 778;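 active = CYP2C19 inhibition above a set limit at 5 µM in the primary screen, cut at about 50% in these data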;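 note: plate controls were negative control wells for no effect and 2.5 mM tranylcypromine positive control for full effect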
CYP2C19 act: activators of human cytochrome P450 2C19; P33261; recombinant CYP2C19, luciferin-H EGE luminescence; hits give high values; 0 = fully inhibited enzyme, 1 = untreated enzyme; activation factor at 5 µM; 96,000 tested, under 10 active; AID 1025;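 active = activation factor of at least 2 at 5 µM in the primary screen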;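 note: 0 = wells with 2.5 mM tranylcypromine and 1 = vehicle-only wells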
CYP2C9 activ: increases human cytochrome P450 2C9 activity | P11712 | recombinant CYP2C9, luciferin-H conversion, luminescence; hits give high values; factor 1 = untreated enzyme, 0 = blocked | activation factor at 5 µM | 1.4% of 96,000 active | AID 1024;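 active = activation factor of 2 or more for CYP2C9 at a 5 µM dose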;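 note: 0 = sulfaphenazole-blocked wells and 1 = vehicle-only wells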
Active calls of the source: *; nt = no result given. Cut-off read from the data, not from the text of the source, unless noted: active = inhibition above about 30%; inactive = the rest.

SMILES	CYP2C9 inhib	PostGolgi yeast	PostGolgi ctrl	CYP2C19 inhib	CYP2C19 act	CYP2C9 activ
COc1ccccc1NC(=O)N1CCN(c2ccccc2F)CC1	-135	3	5	41	0.6	2.4*
CC(C)C(=O)N1CCN(c2ccccc2NC(=O)Cc2ccc(Cl)cc2)CC1	33	6	16	19	0.8	0.7
CC(=O)Nc1ccccc1-c1nc2ccc(C(=O)N3CCN(c4cccc(C)c4)C(C)C3)cc2[nH]c1=O (configuration not stated)	87*	2	1	70*	0.3	0.1
Cc1cc(C(=O)NC(C)C)on1	2	4	14	0	1	1
OCCOc1nnnn1-c1ccccc1	10	1	24	-3	1	0.9
c1cncc(CSc2nnc(-c3cccnc3)n2Cc2ccco2)c1	29	-3	-3	10	0.9	0.7
COc1cc(NC(=O)c2ccc3c(c2)OCO3)c2ncccc2c1	nt	-4	4	nt	nt	nt
Cn1c(=O)c2c(nc(CN3CCC(C(N)=O)CC3)n2Cc2c(Cl)cccc2Cl)n(C)c1=O	68*	11	-1	19	0.8	0.3
COc1cc(-c2noc(CCCC(=O)NC3CCCCC3)n2)cc(OC)c1OC	9	3	10	66*	0.3	0.9
NC(=O)c1cc(S(=O)(=O)NC2CCCCC2)co1	7	-1	-2	21	0.8	0.9
COC(=O)c1ccc(C2CC(=O)NC3=C2C(=O)CCC3)cc1 (configuration not stated)	-9	-10	13	9	0.9	1.1
Cc1ccc(-n2c(N)c(C(=O)N3CCCCC3)sc2=S)cc1	26	0	13	67*	0.3	0.7
COc1ccc(CCNC(=O)CNS(=O)(=O)c2ccc(Br)s2)cc1OC	44	6	7	32	0.7	0.6
CN1CCCC(OC(=O)CCCC(=O)OC2CCCN(C)C2)C1 (configuration not stated)	20	-2	-6	13	0.9	0.8
Cc1cc(C)c2cc(CN(Cc3nnnn3C3CCCCC3)CC3CCCO3)c(=O)[nH]c2c1 (configuration not stated)	55*	11	5	86*	0.1	0.4
COc1cc2c3nnc(-c4ccc(F)cc4)c-3cn(Cc3ccc(F)cc3)c2cc1OC	77*	1	-2	34	0.7	0.2
O=C(COc1ccccc1)Nc1cccc(-c2nc3cc4ccccc4cc3[nH]2)c1	80*	45*	20	44	0.6	0.2
Cc1cccc(N2C(=S)N=C(Nc3c(C)cccc3C)C23CCOC(C)(C)C3)c1 (configuration not stated)	-14	-7	6	-14	1.1	1.1
Cc1nn(Cc2ccccc2)c2c1C(c1cccnc1)C(C#N)=C(N)O2 (configuration not stated)	26	2	0	26	0.7	0.7
CCNc1ccccc(C(=O)/C=C/c2ccc3c(c2)OCO3)c1=O	37	4	0	85*	0.1	0.6
Cc1ccc(-n2c(N)c(C(=O)N3CCN(C)CC3)sc2=S)cc1	3	-4	8	-5	1	1
Cc1ccc(C(=O)CSc2n[nH]c(C)n2)cc1	-15	7	-1	52*	0.5	1.1
CC1(C)CC(=O)C2=C(C1)Nc1[nH]c(=S)[nH]c(=O)c1C2c1ccccc1 (configuration not stated)	35	3	6	2	1	0.7
O=S(=O)(c1ccc(Cl)c(F)c1)N1CCC(c2nc(-c3ccncc3)no2)CC1	46	-3	12	33	0.7	0.5
CCc1nn(CC(=O)NCCCN2CCc3ccccc3C2)c(=O)c2cc3sccc3n12	-8	-4	8	1	1	1.1
SMILES	CYP2C9 inhib	PostGolgi yeast	PostGolgi ctrl	CYP2C19 inhib	CYP2C19 act	CYP2C9 activ
CCC1C(=O)Nc2nc(-c3ccccc3)c(-c3ccccc3)n2N=C1C (configuration not stated)	20	-2	42*	-3	1	0.8
COc1cc(SC)ccc1C(=O)NCCOc1c(C)cc(C)cc1C	0	-4	29	20	0.8	1
COc1cccc(C(=O)NCc2ccc(-c3nc4ccccc4s3)cc2)c1	82*	-4	3	39	0.6	0.2
CN(Cc1ccccc1)C(=O)CNC(=O)Cn1cnc2ccccc2c1=O	16	1	2	-3	1	0.8
COc1ccc(NC(=O)COC(=O)c2c(-c3ccccc3)noc2C)cc1	27	4	6	53*	0.5	0.7
CC(OC(=O)c1cc2sccc2n1C)C(=O)NCC1CCCO1 (configuration not stated)	42	-2	4	33	0.7	0.6
COC(=O)c1nnn(-c2nonc2N)c1CN1CCc2ccccc21	72*	-7	13	96*	0	0.3
COc1ccc(Cl)cc1C(=O)N(Cc1nc(-c2cccc(C)c2)no1)C(C)C	30	-12	37*	88*	0.1	0.7
CCOC(=O)CC(=O)CSc1nc2c(cc1C#N)CCC2	19	-11	3	7	0.9	0.8
COC(=O)c1ccccc1NC(=O)CNC(=O)c1ccco1	31	-4	2	33	0.7	0.7
COc1ccccc1-n1c(C)cc(C=O)c1C	54*	0	6	24	0.8	0.5
COC(=O)c1c(C)[nH]c(C)c1-c1ccc(C)cc1	38	0	16	82*	0.2	0.6
CCCCN(C(=O)NC(=O)C1=C(N2CCOCC2)/C(=C/c2ccccc2)CC1)S(C)(=O)=O	78*	18	1	79*	0.2	0.2
C=CCSc1nc2c(c(=N)n1CC=C)C1CCCC1S2 (configuration not stated)	36	6	1	32	0.7	0.6
C=CCNC(=O)COC(=O)c1cc(S(=O)(=O)N2CCOCC2)ccc1N1CCCCC1	4	4	5	-3	1	1
COc1ccc(-n2nnnc2SCC(=O)NCCc2ccc(OC)c(OC)c2)cc1	40	-1	12	16	0.8	0.6
CCN1CCN(C(=O)c2ccc3c(c2)N(Cc2ccc(F)cc2)C(=O)c2ccccc2S3=O)CC1 (configuration not stated)	nt	4	0	nt	nt	nt
CC(C)(C)n1ncc2c(=O)n(CC(=O)c3ccccc3)cnc21	nt	-3	-3	nt	nt	nt
O=C(Nc1ccc(Cl)cc1-c1nc2ccccc2s1)c1ccco1	12	1	20	-15	1.1	0.9
O=C(CSc1n[nH]c(-c2ccc(Cl)cc2Cl)n1)Nc1ccccn1	72*	-3	33*	30	0.7	0.3
N#CCSc1nc2ccc(N3CCCCC3)cc2c(=O)n1Cc1ccccc1	50	10	22	29	0.7	0.5
